# Measured values reported in PubChem BioAssay (Tox21).
# Values joined by “and” are separate entries in the source; they are usually repeats but may differ in a detail not shown here. Equal entries are not always repeated. Results filed as inconclusive are left out. Where a call stands in place of a potency, no number is given. A structure can be active in one record and inactive in another. Active and inactive are the calls of the source. Unless noted, calls come from the whole dose curve; as a rule, active = well fitted curve in the direction sought with a large enough effect in the repeat runs; inconclusive = weak or mixed curves; inactive = no such curve, though single readings can be large; an effect the other way counts as inactive or inconclusive.
# Assays:
# [1] = biological target: Acetylcholinesterase (Homo sapiens) (UniProt P22303); experiment: Acetylcholinesterase (AChE) small molecule antagonists: fluorescence cell-based qHTS assay (AID 1347398; calls by dose curve; note: nearly all actives have a fitted effect of over 50% in size); details: Potency: AChE activity
# Chain of Acetylcholinesterase (Homo sapiens) (P22303 whole entry, looked up): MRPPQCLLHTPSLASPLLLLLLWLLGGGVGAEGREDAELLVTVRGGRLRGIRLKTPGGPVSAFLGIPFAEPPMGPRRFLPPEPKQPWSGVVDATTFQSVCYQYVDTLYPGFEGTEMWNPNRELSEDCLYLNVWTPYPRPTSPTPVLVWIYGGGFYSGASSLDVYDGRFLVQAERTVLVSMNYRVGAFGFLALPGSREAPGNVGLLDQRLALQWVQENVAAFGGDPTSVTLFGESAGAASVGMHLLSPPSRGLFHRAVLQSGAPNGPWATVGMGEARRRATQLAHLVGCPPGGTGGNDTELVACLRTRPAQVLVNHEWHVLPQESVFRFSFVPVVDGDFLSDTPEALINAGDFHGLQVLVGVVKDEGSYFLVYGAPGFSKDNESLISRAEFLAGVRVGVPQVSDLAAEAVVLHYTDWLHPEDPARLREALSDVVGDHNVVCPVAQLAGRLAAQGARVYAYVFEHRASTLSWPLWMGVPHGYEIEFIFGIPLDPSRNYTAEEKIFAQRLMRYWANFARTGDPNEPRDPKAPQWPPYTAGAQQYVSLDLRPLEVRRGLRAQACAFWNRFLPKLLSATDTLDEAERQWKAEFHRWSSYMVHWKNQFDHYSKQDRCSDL
# Summary of the method: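 Read-out is Thiolite Green fluorescence at Ex/Em = 490/520 nm, formed by reaction with thiocholine released when cellular AChE in SH-SY5Y cells hydrolyzes acetylthiocholine. Compounds were preincubated 30 min at 37 C before substrate.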
# [2] = biological target: Acetylcholinesterase (Homo sapiens) (UniProt P22303); experiment: Acetylcholinesterase (AChE) small molecule antagonists: enzyme-based qHTS assay with human liver microsomes (AID 1347399; calls by dose curve; note: nearly all actives have a fitted effect of over 60% in size); details: Potency: qHTS inhibition
# Summary of the method: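 Recombinant human AChE (50 mU/mL in the enzyme mix) and human liver microsomes (0.25 mg/mL final) were preincubated with compound and NADPH (0.25 mg/mL final) for 30 min at 37 C. Acetylthiocholine/DTNB was then added; thiocholine was read colorimetrically after 10 min at room temperature.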
# [3] = biological target: Cytochrome P450 2C19 (Homo sapiens) (UniProt P33261); experiment: Cytochrome P450 Family 2 Subfamily C Member 19 (CYP2C19) small molecule antagonists: luciferase reporter qHTS assay (AID 1671197); note: nearly all actives have a fitted effect of over 65% in size; note: potency is the fitted concentration of half-maximal effect
# Chain of Cytochrome P450 2C19 (Homo sapiens) (P33261 whole entry, looked up): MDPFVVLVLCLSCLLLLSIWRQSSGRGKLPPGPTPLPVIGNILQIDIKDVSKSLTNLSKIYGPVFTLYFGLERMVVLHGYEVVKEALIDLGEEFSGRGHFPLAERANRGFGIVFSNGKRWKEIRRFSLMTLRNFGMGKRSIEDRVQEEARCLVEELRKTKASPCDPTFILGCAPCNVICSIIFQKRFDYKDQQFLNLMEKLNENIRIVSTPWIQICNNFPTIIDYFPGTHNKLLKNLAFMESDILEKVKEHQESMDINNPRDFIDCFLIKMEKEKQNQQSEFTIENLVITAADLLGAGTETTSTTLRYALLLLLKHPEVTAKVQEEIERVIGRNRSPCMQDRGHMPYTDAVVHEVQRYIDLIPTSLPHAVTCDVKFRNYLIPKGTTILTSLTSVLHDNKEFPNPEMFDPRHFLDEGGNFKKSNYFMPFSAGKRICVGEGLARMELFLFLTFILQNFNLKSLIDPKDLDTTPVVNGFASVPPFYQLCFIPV
# Summary of the method: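 CYP2C19 P450-Glo, 1536-well qHTS. Cpd + enzyme/proluciferin substrate 10 min RT; + NADPH regen, 37C 1 h; stop with luciferin detection reagent, 20 min RT, luminescence (RLU). Pos ctrl ketoconazole.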
# [4] = biological target: Cytochrome P450 2C9 (Homo sapiens) (UniProt P11712); experiment: Cytochrome P450 Family 2 Subfamily C Member 9 (CYP2C9) small molecule antagonists: luciferase reporter qHTS assay (AID 1671198); note: nearly all actives have a fitted effect of over 50% in size; note: potency is the fitted concentration of half-maximal effect
# Chain of Cytochrome P450 2C9 (Homo sapiens) (P11712 whole entry, looked up): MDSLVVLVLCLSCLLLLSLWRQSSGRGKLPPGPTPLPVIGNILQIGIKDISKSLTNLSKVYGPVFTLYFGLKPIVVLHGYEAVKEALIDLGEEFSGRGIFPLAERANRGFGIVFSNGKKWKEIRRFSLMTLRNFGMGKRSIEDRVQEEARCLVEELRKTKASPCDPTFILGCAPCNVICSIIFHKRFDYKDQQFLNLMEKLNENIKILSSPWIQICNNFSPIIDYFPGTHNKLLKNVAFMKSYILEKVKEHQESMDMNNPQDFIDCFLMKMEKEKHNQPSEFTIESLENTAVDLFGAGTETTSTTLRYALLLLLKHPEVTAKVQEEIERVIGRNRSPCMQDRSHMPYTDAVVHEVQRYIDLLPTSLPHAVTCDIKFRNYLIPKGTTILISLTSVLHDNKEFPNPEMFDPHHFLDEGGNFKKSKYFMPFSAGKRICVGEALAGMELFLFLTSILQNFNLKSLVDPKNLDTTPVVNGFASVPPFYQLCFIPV
# Summary of the method: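 Enzyme-substrate mix preincubated with compound 10 min at room temperature; reaction started with NADPH regeneration solution, 1 h 37C. Luminescent luciferin product read after 20 min detection reagent.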
# [5] = biological target: Cytochrome P450 1A2 (Homo sapiens) (UniProt P05177); experiment: Cytochrome P450 Family 1 Subfamily A Member 2 (CYP1A2) small molecule antagonists: luciferase reporter qHTS assay (AID 1671199); note: nearly all actives have a fitted effect of over 50% in size; note: potency is the fitted concentration of half-maximal effect
# Chain of Cytochrome P450 1A2 (Homo sapiens) (P05177 whole entry, looked up): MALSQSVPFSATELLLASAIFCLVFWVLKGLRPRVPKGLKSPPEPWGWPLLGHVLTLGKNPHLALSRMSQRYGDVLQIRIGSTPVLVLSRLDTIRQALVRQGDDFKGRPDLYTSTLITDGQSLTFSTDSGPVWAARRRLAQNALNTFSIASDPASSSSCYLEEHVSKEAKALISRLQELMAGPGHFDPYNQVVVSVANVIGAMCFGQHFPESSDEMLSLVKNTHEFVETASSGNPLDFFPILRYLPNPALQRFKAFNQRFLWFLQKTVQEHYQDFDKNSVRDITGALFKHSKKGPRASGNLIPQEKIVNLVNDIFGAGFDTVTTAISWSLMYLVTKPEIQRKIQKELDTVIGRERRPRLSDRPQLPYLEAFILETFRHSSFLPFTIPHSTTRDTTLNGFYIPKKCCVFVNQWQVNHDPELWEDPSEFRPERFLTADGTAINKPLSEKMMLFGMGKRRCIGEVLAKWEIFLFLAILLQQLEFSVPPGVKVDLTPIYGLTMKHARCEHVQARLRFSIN
# Summary of the method: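 Enzymatic CYP1A2 assay, human, luminescent: 10 min compound–enzyme–substrate preincubation, 1 h NADPH-dependent turnover, 20 min detection step, room temperature throughout. Reduced light indicates lower CYP1A2 activity.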
# [6] = biological target: Voltage-gated inwardly rectifying potassium channel KCNH2 (Homo sapiens) (UniProt Q12809); experiment: Human Ether-a-go-go-Related Gene (hERG) channel small molecule antagonists: fluorescence cell-based qHTS assay (AID 1671200); note: nearly all actives have a fitted effect of over 50% in size; note: potency is the fitted concentration of half-maximal effect
# Chain of Voltage-gated inwardly rectifying potassium channel KCNH2 (Homo sapiens) (Q12809 whole entry, looked up): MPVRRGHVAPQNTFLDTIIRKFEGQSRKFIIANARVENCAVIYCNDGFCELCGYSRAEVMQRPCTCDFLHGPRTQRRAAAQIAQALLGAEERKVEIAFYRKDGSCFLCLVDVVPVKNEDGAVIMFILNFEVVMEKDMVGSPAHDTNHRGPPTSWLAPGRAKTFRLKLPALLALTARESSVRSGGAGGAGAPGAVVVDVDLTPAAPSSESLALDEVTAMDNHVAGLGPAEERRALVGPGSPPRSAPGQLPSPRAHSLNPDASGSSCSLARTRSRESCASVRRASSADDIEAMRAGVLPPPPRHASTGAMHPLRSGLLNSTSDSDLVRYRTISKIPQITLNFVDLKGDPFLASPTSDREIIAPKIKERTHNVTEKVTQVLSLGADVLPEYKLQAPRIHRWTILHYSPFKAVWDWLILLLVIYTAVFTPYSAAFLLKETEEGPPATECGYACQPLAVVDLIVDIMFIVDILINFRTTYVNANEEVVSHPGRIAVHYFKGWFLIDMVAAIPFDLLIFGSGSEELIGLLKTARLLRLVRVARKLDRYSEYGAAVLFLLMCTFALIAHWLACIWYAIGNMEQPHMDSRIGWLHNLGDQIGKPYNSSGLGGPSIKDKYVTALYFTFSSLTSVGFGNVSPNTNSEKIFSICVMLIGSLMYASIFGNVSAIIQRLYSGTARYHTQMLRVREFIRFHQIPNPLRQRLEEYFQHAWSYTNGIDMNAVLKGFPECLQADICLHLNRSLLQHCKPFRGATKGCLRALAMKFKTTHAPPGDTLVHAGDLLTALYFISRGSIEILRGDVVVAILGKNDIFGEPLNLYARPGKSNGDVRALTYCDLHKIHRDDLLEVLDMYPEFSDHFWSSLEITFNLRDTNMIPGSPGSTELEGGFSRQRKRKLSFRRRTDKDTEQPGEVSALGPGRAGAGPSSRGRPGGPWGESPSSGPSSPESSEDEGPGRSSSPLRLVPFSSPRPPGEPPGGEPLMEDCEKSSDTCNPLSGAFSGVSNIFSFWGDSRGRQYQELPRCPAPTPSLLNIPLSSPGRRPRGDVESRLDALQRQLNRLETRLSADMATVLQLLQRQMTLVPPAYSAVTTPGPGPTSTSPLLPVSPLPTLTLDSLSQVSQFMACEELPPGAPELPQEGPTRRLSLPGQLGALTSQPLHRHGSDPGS
# Summary of the method: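 Quantitative HTS in hERG-U2OS cells: thallium entry through the channel reports activity, read as continuous 480/540 nm fluorescence over 2 min after stimulus addition.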
# [7] = biological target: Cytochrome P450 3A4 (Homo sapiens) (UniProt P08684); experiment: Cytochrome P450 Family 3 Subfamily A Member 4 (CYP3A4) small molecule antagonists: luciferase reporter qHTS assay (AID 1671201); note: nearly all actives have a fitted effect of over 50% in size; note: potency is the fitted concentration of half-maximal effect
# Chain of Cytochrome P450 3A4 (Homo sapiens) (P08684 whole entry, looked up): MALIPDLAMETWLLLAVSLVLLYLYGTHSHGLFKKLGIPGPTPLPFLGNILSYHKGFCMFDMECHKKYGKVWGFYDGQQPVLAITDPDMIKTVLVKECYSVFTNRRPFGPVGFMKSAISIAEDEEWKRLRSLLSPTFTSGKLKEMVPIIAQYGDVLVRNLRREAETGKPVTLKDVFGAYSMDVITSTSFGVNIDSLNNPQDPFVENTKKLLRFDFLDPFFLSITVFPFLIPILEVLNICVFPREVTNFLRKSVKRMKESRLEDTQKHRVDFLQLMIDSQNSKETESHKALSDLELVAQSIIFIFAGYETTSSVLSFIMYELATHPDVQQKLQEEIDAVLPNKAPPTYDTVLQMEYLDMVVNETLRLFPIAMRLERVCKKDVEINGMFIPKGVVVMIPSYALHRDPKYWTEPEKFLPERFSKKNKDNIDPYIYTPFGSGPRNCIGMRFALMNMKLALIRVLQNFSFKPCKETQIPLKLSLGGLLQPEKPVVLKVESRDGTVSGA
# Summary of the method: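 Inhibition of CYP3A4 is measured as loss of light: the enzyme converts a proluciferin substrate to luciferin, detected luminescently. Reaction ran 1 h at room temperature with NADPH regeneration after a 10 min compound preincubation.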
SMILES,Potency [1],Potency [2],Potency [3],Potency [4],Potency [5],Potency [6],Potency [7]
CC1CCC(C(C)C)C(OC(=O)c2ccccc2N)C1 (configuration not stated),inactive,inactive,1.11 µM (active),2.48 µM (active),12.4 µM (active),43 µM (active),inactive
C=CC(=O)N(C)C,inactive,inactive,inactive,inactive,inactive,inactive,inactive
CC(C)OS(C)(=O)=O,inactive,inactive,inactive,inactive,40.2 µM (active),inactive,inactive
[Cl][Sb]([Cl])[Cl],inactive,inactive,inactive,inactive,inactive,inactive,inactive
CCCCCCCCCBr,inactive,inactive,inactive,inactive,inactive,inactive,–
ClC1=C(Cl)[C@]2(Cl)[C@@H]3[C@@H](Cl)[C@H](Cl)C[C@@H]3[C@@]1(Cl)C2(Cl)Cl,inactive,inactive,inactive,inactive,inactive,inactive,–
BrC(Br)C(Br)(Br)Br,inactive,inactive,40.2 µM (active),31.9 µM (active),31.9 µM (active),–,inactive
CC1(c2ccc(Oc3ccccc3)cc2)OC(=O)N(Nc2ccccc2)C1=O (configuration not stated),inactive,inactive,12.7 µM (active),8.99 µM (active),35.8 µM (active),–,11.3 µM (active)
CC(C)CC(C)N (configuration not stated),inactive,inactive,inactive,inactive,inactive,inactive,inactive
NNC(=O)c1ccccc1,inactive,inactive,41 µM (active),41 µM (active),32.6 µM (active),inactive,36.6 µM (active)
OC(Cc1ccccc1Cl)(Cn1cncn1)C1(Cl)CC1 (configuration not stated),inactive,inactive,1.26 µM (active),2 µM (active),0.796 µM (active),inactive,0.2 µM (active)
CCCCN(CCCC)C(=S)[S-].CCCCN(CCCC)C(=S)[S-].[Zn+2],inactive,inactive,79.6 µM (active),20 µM (active),–,inactive,–
CN(C)c1ccc(N=Nc2ccccc2)cc1,inactive,inactive,20 µM (active),15.9 µM (active),3.56 µM (active),inactive,inactive
Oc1ccc(C(c2ccc(O)cc2)(C(F)(F)F)C(F)(F)F)cc1,inactive,inactive,5 µM (active) and 2.83 µM (active),3.16 µM (active) and 2 µM (active),inactive,43.4 µM (active),35.4 µM (active) and 35.6 µM (active)
CC(=O)C(Cl)(Cl)Cl,inactive,inactive,54.5 µM (active),15.3 µM (active),–,inactive,inactive
O=C1c2ccccc2C(=O)C1C(=O)C(c1ccccc1)c1ccc(Cl)cc1 (configuration not stated),inactive,inactive,17.8 µM (active),0.0252 µM (active),20 µM (active),inactive,inactive
Clc1ccc(C(c2ccc(Cl)cc2)C(Cl)(Cl)Cl)cc1,inactive,inactive,20.2 nM (active) and 17.8 nM (active) and 69.2 nM (active),2.26 µM (active) and 10 µM (active) and 3.89 µM (active),12.6 µM (active) and 13.8 µM (active),13.8 µM (active),inactive
CC(c1ccc(O)cc1)c1ccc(O)cc1,inactive,inactive,21 µM (active) and inactive,59.3 µM (active) and 35.6 µM (active),37.4 µM (active) and inactive,51.5 µM (active) and inactive,42 µM (active)
ClCCN1CCOCC1,inactive,inactive,inactive,inactive,inactive,inactive,inactive
COC(=O)N(C(=O)N1CO[C@@]2(C(=O)OC)Cc3cc(Cl)ccc3C2=N1)c1ccc(OC(F)(F)F)cc1,inactive,inactive,0.154 µM (active),2.73 µM (active),–,inactive,2.44 µM (active)
